According to ChEMBL document CHEMBL1157539, “Thousands of chemical starting points for antimalarial lead identification” (Nature, 2010):
Several values for one entry are separate records, joined by “and”; a condition that tells them apart may be missing. Equal values may be shown once.

Experiments:
Format in all cases: functional
Plasmodium falciparum [1] = assay: GSK_TCMDC: Inhibition of Plasmodium falciparum 3D7 in whole red blood cells, using parasite LDH activity as an index of growth. Test compounds present at 2uM
Plasmodium falciparum [2] = assay: GSK_TCMDC: Inhibition of Plasmodium falciparum Dd2 in whole red blood cells, using parasite LDH activity as an index of growth. Test compounds present at 2uM
HepG2 = assay: GSK_TCMDC: Percent inhibition of human HepG2 cell line. Test compounds present at 10uM.

Compound	Inhibition (Plasmodium falciparum [1])	Inhibition (Plasmodium falciparum [2])	Inhibition (HepG2)
Clc1cccc(C23N/C(=N\c4nc5ccccc5[nH]4)NC2(c2ccccc2)N/C(=N\c2nc4ccccc4[nH]2)N3)c1 (configuration not stated)	85%	88%	0%
CNC(=O)CNC(=O)COc1cccc2ccccc12	98%	0%	3%
Cl.NOCCCCOc1cc(Cl)c(Cl)cc1Cl	92%	5%	6%
Cc1ccnc2nc(C(=O)Nc3cc(Cl)ccc3N3CCOCC3)nn12	84%	63%	0%
COc1cc(C(=O)Nc2cccc(-c3cn4ccc(C)cc4n3)c2)cc(OC)c1OC	97%	83%	0%
CC(C)N(CCOc1ccc2c(c1)N(C(=O)Nc1ccc(Cl)c(Cl)c1)CC2)C(C)C.O=C(O)C(F)(F)F	100%	39%	15%
FC(F)(F)c1ccc2nccc(NCc3ccccc3)c2c1	93%	56%	18%
O=C(C=Cc1ccc(Cl)c(Cl)c1)NCCCCCN1CCCC(CCCNS(=O)(=O)c2cccc(C(F)(F)F)c2)C1 (configuration not stated)	94%	33%	81%
COc1ccc(Oc2ccc(-c3c(C)[nH]c(C)c(Cl)c3=O)cc2)cc1	97%	97%	0%
COc1cc2nc(N3CCC(CNC(=O)/C=C/c4cccc(C)c4)CC3)nc(N)c2cc1OC	100%	68%	16%
CC1CCC2(CC1)NC(N)=NC(=N)N2OCCCCCCCCO (configuration not stated)	96%	87%	2%
CCN(CCCN1CCCCC1)c1cc(C)nc(Nc2ccc(C)cc2C)n1.O=C(O)C(F)(F)F	91%	35%	33%
CCOCCCn1c(=N)c(C(=O)NC(C)c2ccccc2)cc2c(=O)n3cccc(C)c3nc21 (configuration not stated)	95%	31%	24%
CCOc1cc(NC(=O)Nc2ccnc3ccccc23)cc(OC)c1.Cl	98%	73%	0%
S=C(NCCCCCN1CCC(c2c[nH]c3ccccc23)CC1)Nc1ccc(Cl)c(Cl)c1	100%	31%	89%
NC(=O)c1ccccc1OCC(=O)Nc1cccc(-c2cccc(-c3nc4ccccc4[nH]3)c2)c1	88%	46%	23%
COc1ccccc1N1CCN(C(C(=O)NCc2ccc3c(c2)OCO3)c2ccc(C)cc2)CC1 (configuration not stated)	85%	81%	1%
CCC(CC(NCCCCNC(=O)c1ccc(NC(=O)c2ccc(Cl)cc2)cc1)c1ccccc1)c1ccccc1OC (configuration not stated)	100% and 89%	56% and 76%	23% and 10%
COc1ccc2nccc([C@@H](O)CN3CCC(NCc4cc5sccc5nc4C(F)(F)F)CC3)c2c1.O=C(O)C(=O)O	89%	67%	22%
Cl.Cn1ncc2c3c(CCN4CCC(NCc5cc6c(cn5)OCCO6)CC4)c(Cl)cnc3ccc21	95%	34%	1%
Cc1cccc2nc(-c3ccc(-c4ccc(NC(=O)c5cncn5C)cc4)s3)[nH]c12	100%	30%	49%
N#Cc1cccc(C(=O)NC2CCN(CCCCCNC(=O)/C=C/c3ccc(Cl)c(Cl)c3)CC2)c1	100%	0%	11%
CCOc1c(Br)cc(C)cc1CNCCCNc1nc2ccccc2[nH]1.Cl	93%	5%	24%
COc1ccc2c(=NN=C(C)c3ccccn3)cc(C)[nH]c2c1	100%	51%	33%
C=CCn1c(Cc2ccccc2)nnc1Sc1ccc(C#N)c([N+](=O)[O-])c1	86%	43%	7%
CS(=O)(=O)c1ccc(-c2cc(C(F)(F)F)nc(N[C@@H]3CCCC[C@H]3OCc3ccccc3)n2)cc1	100%	99%	8%
FC(F)(F)c1ccc(N2CCCN(Cc3cccc(-c4ccccc4CNCc4ccc5c(c4)OCO5)c3)CC2)nc1.O=C(O)C(F)(F)F	87%	11%	23%
O=C(C=Cc1cn(-c2ccccc2)nc1-c1ccccc1)N1CCN(c2ccncc2)CC1	90%	20%	11%
CCNc1nc(OCC(F)(F)F)nc(N(c2ccccc2)c2ccccc2)n1	100%	83%	5%
